From the supplement of paper PMC11417369
Over roughly 25,000 sequences, “ln(normalized median fluorescence intensity)” has its median near 9.7; the highest 2% begin near 11. The entries come from a sample that favours the highest values as a whole.

System: PfAP2-HC AP2 domain (GST-tagged)
Experiment: gcPBM binding intensity (ln(normalized median fluorescence intensity)); higher = stronger DNA binding
Outline: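 Binding intensity is defined as the maximum Masliner-normalised natural-log median intensity across replicate spots for either probe orientation. It was measured on an Agilent 4 × 180k array of primer-extended double-stranded 36-bp intergenic genomic probes and negative controls, to which GST-tagged P. falciparum DNA-binding domains made in E. coli were applied for 1 h in 1× PBS with 1% milk, 0.2 mg/ml BSA, 0.5% salmon testes DNA and 0.03% Triton X-100. Detection was by Alexa488 anti-GST antibody and scanning at 488 nm.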

Row | Sequence | gcPBM binding intensity (ln)
1 | ATATAGAAAATGCATACACACTTTATAAATATATTT [CACACA_site6553] | 9.82
2 | TGCAACAAAATAAACACACACACACCCCCACAAAAA [CACACA_site3388] | 10.6
3 | ATAAAAATTGATTATACACACGCGCACCCACAACAA [CACACA_site3536] | 10.3
4 | GGATATTCATTAACCACACACACAAAAAAAATAAAA [CACACA_site3800] | 11.2
5 | GCACTAAAAAAATAAACACACAGATTTATATAATAT [CACACA_site1381] | 9.79
6 | ACACAAAAATAGTTTTTTATATTGTTAACCTTATAT [XGTACX_negctrl_site123] | 9.71
7 | ATATATTTATATATTACACACAATATTGTAGACATA [CACACA_site4669] | 9.74
8 | TATTTAATGTGATACTTATATTATTTTATGATTAAA [GTGCAC_negctrl_site25] | 9.49
9 | ATGTTTTATATTTTTTTTTTGTTTGCTTGTTTCCTC [CACACA_negctrl_site870] | 9.57
10 | AGTATATAAAATACTGTATCGATGGGGGAGGGCGCA [CACACA_negctrl_site1612] | 9.91
11 | AAAAAAAAAAAAAATACACACAAACACAAATTAAAT [CACACA_site5982] | 10.8
12 | TAAATAAATAAAAAAACACACATATATATATATATA [CACACA_site4029] | 10
13 | TAAATTAAAAAACACACACACAAAAAAAAAAAAAAA [CACACA_site2263] | 11.2
14 | CATACACGCGGACACACACACACACGCATATATAAC [CACACA_site6427] | 11.2
15 | AAATATTTATACCACACACACATACCTCTATTTGTA [CACACA_site6957] | 10.7
16 | GTGATTAATATATACACACATACATATATATATATA [CACACA_site2817] | 9.81
17 | CAAGCACCCAGACACACACACACACCCACACCCACA [CACACA_site369] | 11.2
18 | AAAATATATTAAGGCACACACATACATATTTATATA [CACACA_site7707] | 10.2
19 | TATGGTATATACAACACACACACATATGTATATATA [CACACA_site927] | 10.9
20 | TTATTTTTATTATTTTGTATATATATTTATAGAAAA [XGTACX_negctrl_site465] | 9.28
21 | AAAAAAAAAAAACACACACACATAGACCTCCAATAG [CACACA_site3562] | 10.3
22 | AAATTTGGCAAACACACACACACACCCACAGAGACA [CACACA_site4490] | 11.3
23 | TATAATATTATACATAGTACACATCACACATCGCAA [XGTACX_site4650] | 9.99
24 | ACCGTGGGAGGACACACACACACACGCACATATATA [CACACA_site6289] | 11.1
